# According to PubChem BioAssay:
# Tested on: PRMT1 (protein arginine N-methyltransferase 1)
# Test: small molecules binding arginine methyltransferase PRMT1 – biochemical, small-molecule microarray, 635 nm fluorescence, primary screen (AID 1088);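 note: binding of Prmt1 protein to compounds spotted on small-molecule microarray slides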
# Conditions: higher = more signal
row,SMILES,composite z-score
1,COC(=O)c1c2oc(c1C(=O)OC)C(=O)N[C@@H](C(C)C)Cn1cc(nn1)C1(CCCCC1)NC(=O)N[C@H](CO)CC2,0.523
2,COc1ccccc1CN1C(=O)c2ccccc2[C@@]2(Cc3ccccc3N(CCCN(C)C)C2=O)[C@@H]1c1ccc(CO)cc1,0.557
3,COC(=O)[C@@]1(Cc2ccc(OC)cc2)[C@H]2c3cc(C(=O)N(C)C)n(Cc4ccc(C(F)(F)F)nc4)c3C[C@H]2CN1C(=O)c1ccccc1,-1.54
4,CC(CO)N1C(=O)[C@@H]2C3C(=O)OCCC/C=C\[C@H]3OC23C=CCN(CCN2CCOCC2)C(=O)[C@@H]13 (stereo not given in full),0.871
5,CCOC(=O)C1=C[C@@H](C(C)C)N(S(=O)(=O)c2ccc(C)cc2)[C@H]1c1ccccc1F,1.58
6,O=C1O[C@@H](c2ccccc2)[C@@H](c2ccccc2)N2[C@@H](c3ccccc3OCCO)[C@]3(C(=O)Nc4ccc(C#CC5(O)CCCCCC5)cc43)[C@@H](C(=O)N3CCN(c4ncccn4)CC3)[C@H]12,1.55
7,COC(=O)c1c(CC[C@@H](CO)NC(=O)N[C@@H](Cc2ccccc2)Cn2cc(-c3ccccn3)nn2)oc(C(=O)N2CCOCC2)c1C(=O)OC,0.278
8,COc1ccc(C(O)C2C=CC3C(=O)N(C)C(=O)C3N2N(c2ccccc2)c2ccccc2)c2ccccc12 (stereo not given),0.474
9,CS(=O)(=O)CCOC(=O)C1=CC(CCCO)=CC(c2ccc(CN3CCCC3)cc2)N(Cc2cccc(OC(F)(F)F)c2)C=C1C(=O)OCCS(C)(=O)=O (stereo not given),1.57
10,C=CC[C@]1(C(=O)N2CCOCC2)N=C(c2ccc(OCCCO)cc2)O[C@H]1c1ccccc1N=[N+]=[N-],1.54
